Results taken from PubChem BioAssay AID2158 (National Center for Advancing Translational Sciences (NCATS), 2009).
Values joined by “and” are separate entries in the source; they are usually repeats but may differ in a detail not shown here. Equal entries are not always repeated. Inconclusive results are not listed. A number with no mark means an inactive call. Active and inactive are the calls of the source. The call rests on the fitted dose curve; in most records, active means well fitted inhibition curve with a large enough effect; inconclusive means small, poorly fitted or top-dose-only effect; inactive means no such curve, though single readings can be large or run the other way.

Target: Cruzipain (Trypanosoma cruzi) (UniProt P25779)
Sequence (P25779 123-467 limits assumed): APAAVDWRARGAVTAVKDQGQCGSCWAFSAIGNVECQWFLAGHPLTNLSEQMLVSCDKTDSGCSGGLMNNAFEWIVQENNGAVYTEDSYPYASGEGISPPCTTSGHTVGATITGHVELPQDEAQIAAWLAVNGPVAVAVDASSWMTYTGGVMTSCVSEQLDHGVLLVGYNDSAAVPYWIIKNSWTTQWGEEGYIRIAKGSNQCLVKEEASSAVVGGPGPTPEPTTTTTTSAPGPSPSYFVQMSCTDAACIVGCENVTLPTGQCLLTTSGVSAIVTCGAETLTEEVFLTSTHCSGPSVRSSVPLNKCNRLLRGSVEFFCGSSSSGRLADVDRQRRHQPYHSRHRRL
Assay: Confirmation qHTS Assay for Inhibitors of Cruzain; further: nearly all actives have a fitted effect of over 40% in size;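 on activity change, negative = inhibition: plate controls were uninhibited enzyme control for no effect and buffer wells lacking enzyme for full effect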
Conditions: purified cruzain, Z-FR-AMC fluorescence, 0.01% Triton
Procedure, shortened: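 Reaction progress from the 60 s rise in AMC fluorescence (ex 360, em 450 nm) after adding 2 uM Z-FR-AMC. Before this, 1.5 nM cruzain sat 15 min at room temperature with compound in pH 5.5 acetate buffer with 5 mM DTT and 0.01% Triton X-100.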
Potency means the concentration at half of the fitted maximal effect.

Structure (SMILES) | activity change, negative = inhibition | Potency
O=C(Cn1c(=O)oc2cc(S(=O)(=O)N3CCCCCC3)ccc21)NC1CCCCCCC1 | -3.87% | –
N#Cc1nc(Nc2cc(F)cc(F)c2)c2ncn(C3CCCC3)c2n1 | – | 0.0224 µM (active)
CCn1cnc2c(Nc3ccc(Cc4cccnc4)cc3)nc(C#N)nc21 | – | 14.1 µM (active)
Cc1ccc2[nH]c(=O)c(CN(CCCO)Cc3nnnn3Cc3ccco3)cc2c1 | -4.63% | –
N#Cc1nc(Nc2cc(F)cc(F)c2)nc(Nc2cc(F)cc(F)c2)n1 | – | 0.0794 µM (active)
c1ccc(CNCc2nnc(-c3cc4ccccc4[nH]3)s2)cc1 | -7.37% | –
COCC(C)NC(=O)Cn1c(SCc2ccccc2)nc2ccccc21 (stereo not drawn) | -6.96% | –
CC1=CC(=NOC(=O)/C=C/c2ccccc2)C=C(C)C1=O | – | 3.98 µM (active)
Cc1cc(OCC(=O)Nc2ccc(N3CCCC3)cc2)cc(C)c1Cl | -30.4% | –
N#Cc1nc(Nc2cccc(Cl)c2)nc(NC2CCCC2)n1 | – | 0.0794 µM (active)
O=C(Cc1nnc(-c2nc3ccccc3[nH]2)o1)Nc1cc(C(F)(F)F)ccc1Cl | -0.284% | –
CCOC(=O)N1CCC(=C2c3ccc(Cl)cc3CCc3cccnc32)CC1 | -13.4% | –
N#Cc1nc(NC2CCCC2)c2ncn(-c3cc(F)cc(F)c3)c2n1 | – | 0.316 µM (active)
O=C(CNC(=O)c1ccncc1)OC(C(=O)Nc1cc(C(F)(F)F)ccc1Cl)c1ccccc1 (stereo not drawn) | – | 25.1 µM (active)
COc1ccc(-c2nn3c(-c4cc(C)[nH]n4)nnc3s2)cc1 | -13.7% | –
COc1ccc(-c2nc3c(=O)n(C)c(=O)nc-3n(C)n2)cc1 | – | 1.26 µM (active)
O=c1c2ccccc2sc2nc(C3CCCCC3)n(Cc3ccco3)c(=O)c12 | – | 25.1 µM (active)
N#Cc1nc(NCC2CC2)nc(Nc2ccccc2)n1 | – | 0.891 µM (active)
CCCn1c2ccc(F)cc2c2nnc(SCCN3CCCCC3)nc21 | – | 12.6 µM (active)

Structure (SMILES) | activity change, negative = inhibition | Potency
CC(C)CC(=O)OC1C(N2CCOCC2)c2c(ccc(/C=C/C(=O)N3CCOCC3)c2O)OC1(C)C (stereo not drawn) | -26% | –
CN1C(=O)/C(=N\OC(=O)c2cccc3ccccc23)c2ccccc21 | – | 10 µM (active)
COc1ccc2[nH]c(=O)c(CN(Cc3nnnn3Cc3ccco3)C3CCCCC3)cc2c1 | – | 14.1 µM (active)
O=C1NN(c2ccc(Cl)c(Cl)c2)C(=O)/C1=C/c1cccc(OC(=O)c2cccs2)c1 | – | 35.5 µM (active)
CC1CN(c2oc(-c3cccs3)nc2C#N)CC(C)O1 (stereo not drawn) | -79.4% | –
C/C(CC(=O)Nc1ccc(Cl)c(Cl)c1)=N\NC(N)=S | – | 1.12 µM (active)
Cc1cccc2cc(CN(Cc3ccccc3)Cc3nnnn3Cc3ccccc3)c(=O)[nH]c12 | -11.7% | –
N=c1c(C(=O)NCc2ccc(F)cc2)cc2c(=O)n3ccccc3nc2n1CC1CCCO1 (stereo not drawn) | -76.7% | –
CC(C)(C)OC(=O)Cc1nnc(-c2nc3ccccc3[nH]2)s1 | -9.29% | –
O=C(CNC(=O)c1ccc2cc[nH]c2c1)OC(C(=O)Nc1cc(C(F)(F)F)ccc1Cl)c1ccccc1 (stereo not drawn) | – | 12.6 µM (active)
Cc1ccc(OCCn2c(CCNC(=O)C3CCCCC3)nc3ccccc32)cc1 | – | 0.1 µM (active)
O=C(Nc1nc(-c2ccc(S(=O)(=O)N3CCCCCC3)cc2)cs1)c1cccs1 | -3.12% | –
Cc1ccc(C(=O)COC(=O)CNC(=O)COc2ccccc2C)cc1C | – | 14.1 µM (active)
N#Cc1nc(Nc2ccc(F)cc2)nc(NC2CCCC2)n1 | – | 0.126 µM (active)
O=C(Cc1nnc(-c2cc3ccccc3[nH]2)s1)Nc1cc(C(F)(F)F)ccc1Cl | -8.66% and 1.72% | –
CSc1nc(N(CCO)CCO)c2sc3nc(-c4ccco4)c4c(c3c2n1)CCC4 | – | 11.2 µM (active)
COc1cccc(NC(=O)C(OC(=O)CNC(=O)c2ccccc2)c2ccccc2)c1 (stereo not drawn) | – | 12.6 µM (active)
C=Cc1nc(Nc2cc(F)cc(F)c2)nc(NC2CCCC2)n1 | -5.68% | –
CCN(CCO)c1nc(SC)nc2c1sc1nc(-c3ccco3)c3c(c12)CCC3 | – | 17.8 µM (active)
